# Source: PubChem BioAssay
# Shown are actives, neighbours in structure and some others; about 3.5% of the full set was active somewhere.
# MBD2 inh: blocks human MBD2 binding to methylated DNA. TR-FRET, MBD2 binding to methylated oligonucleotide. inhibition, % at 4.4 µM. 370,000 tested, 0.31% active; in the data active means inhibition above about 13%
# LEDGF integ inh: blocks HIV-1 LEDGF/p75-dependent DNA integration; 370,000 tested, 0.64% active; TR-FRET IN-LEDGF/p75 DNA integration, Eu/Cy5; inhibition, % at 3.7 µM;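 active means inhibition above the screen-wide mean plus 3 SD, cut at about 13% in these data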;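 further: signal is the Cy5 over europium emission ratio at 671 and 618 nm; 0% = plate median of compound wells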
# PG9 Ab binder: binds the HIV-1 gp120 antibody PG9 | 360,000 tested, 0.43% active | TR-FRET gp120-PG9 antibody binding | inhibition, % at 6.7 µM; in the data active means inhibition above about 8.5%
# UHRF1 binding: blocks human UHRF1 binding to methylated DNA | Q96T88 | UHRF1 binding to methylated oligo, TR-FRET | inhibition, % at 4.4 µM | 370,000 tested, 0.75% active; in the data active means inhibition above about 21%;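 further: UHRF1 SRA domain binding a hemimethylated CpG hairpin DNA probe; 0% = median of test compound wells and 100% = reference inhibitor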
# rCAG RNA binder: molecules binding r(CAG) RNA repeats; r(CAG) RNA repeat, TO-PRO-1 dye displacement fluorescence; inhibition, % at 3 µM; 370,000 tested, 1.3% active;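 active means inhibition above the plate cutoff, the mean of all test compounds on that plate plus 3 SD, cut at about 35% in these data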;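 further: 0% = DMSO alone and 100% = 100 µM mitoxantrone as full dye displacement; higher means more dye released from RNA so lower well fluorescence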
# DNMT1 block: blocks human DNA methyltransferase DNMT1; inhibition (reported as % activation of signal), % at 10 µM; P26358; 360,000 tested, 0.83% active; AID 588458; DNMT1 molecular beacon, Hinp1I cleavage, fluorescence; in the data active means inhibition above about 50%
# IN multimer act: counter-screen for LEDGF/p75 integration inhibitors: HIV-1 integrase multimerization activators | shares compounds with LEDGF integ inh | TR-FRET HIV-1 integrase multimerization, biochemical | activation, % at 7.7 µM | 2,000 tested, 17% active | AID 1053131; in the data active means activation above about 8.9%
# TR-FRET interf: counter-screen for LEDGF/p75 integration inhibitors: TR-FRET optical interference; shares compounds with LEDGF integ inh; TR-FRET optical interference counterscreen, HIV-1 IN multimerization; inhibition, % at 7.7 µM; 2,000 tested, under 10 active; AID 1053135;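 active means inhibition above the mean over all tested compounds plus 3 SD, which no compound reached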;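 further: 0% = integrase with antibodies and DMSO and 100% = antibodies without integrase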
# IN-LEDGF confirm: LEDGF/p75-dependent HIV-1 integration inhibition, confirmation; AID 1053136; shares compounds with LEDGF integ inh; inhibition, % at 3.7 µM; 2,000 tested, 36% active; TR-FRET LEDGF/p75-dependent HIV-1 integration, biochemical; in the data active means inhibition above about 14%
# An asterisk follows results filed as active; / = no result given.
SMILES,MBD2 inh,LEDGF integ inh,PG9 Ab binder,UHRF1 binding,rCAG RNA binder,DNMT1 block,IN multimer act,TR-FRET interf,IN-LEDGF confirm
Cc1cc(-c2csc(NC(=O)c3ccc(=O)[nH]c3)n2)c(C)n1Cc1ccccc1,7,17*,-3,1,18,-13,6,-29,26*
N#C/C(=C\c1cc(Br)ccc1F)C(=O)NC1CC1,-1,4,-1,-2,0,-2,/,/,/
COc1ccc(OC)c(/C=N/NC(=O)c2cc3c(OC)cccc3[nH]2)c1,-7,-7,-1,0,8,-5,/,/,/
O=C(O)c1cccc(-c2ccc(/C=N/NC(=O)c3cccnc3)o2)c1,3,5,-4,7,0,18,/,/,/
O=C(/C=C/c1ccc(F)cc1)N1CCCN(C(=O)/C=C/c2ccc(F)cc2)CC1,3,25*,-1,6,-4,5,0,1,0
COc1cc(C(=S)N2CCOCC2)ccc1OS(=O)(=O)c1ccc(Cl)cc1,-1,5,-1,-1,-1,0,/,/,/
O=C(OC(C(=O)NCc1ccccc1)c1ccccc1)c1ccco1 (configuration not stated),1,-3,1,-1,-2,1,/,/,/
Cc1cc(F)ccc1-c1cc(C(=O)NCc2cccs2)[nH]n1,-2,0,0,-1,0,3,/,/,/
COc1ccc(NC(=O)c2cc(-c3sc(NC(=O)c4ccccc4)nc3C)n(-c3ccc(Br)cc3)n2)cc1,5,-1,0,7,9,/,/,/,/
COc1cccc(=O)c2c(C)n(C)c(C)c12,1,36*,-2,22*,23,22,6,-21,0
O=C1C(Nc2ccccc2)=C(N2CCCCC2)C(=O)c2ccccc21,0,22*,0,8,1,2,-1,2,34*
Cc1noc(/C=C/c2ccco2)c1S(=O)(=O)N1CCC(C(=O)NCc2ccco2)CC1,-8,33*,-4,1,23,-8,3,-9,1
CCOc1ccc(NC(=S)NC(=O)/C=C/c2ccc(OC)c(OC)c2)c([N+](=O)[O-])c1,5,0,0,6,5,-11,/,/,/
CC1=CC2(O)OCCN(CCO)C2=CC1=O (configuration not stated),2,31*,-2,10,9,7,4,-19,14*
CC(/C=C1\SC(=S)N(NC(=O)c2ccccc2C)C1=O)=C\c1ccccc1,1,2,0,-5,17,-3,/,/,/
CCn1c(SCC(=O)OCc2ccccc2)nnc1-c1ccco1,1,19*,-4,3,-5,0,0,-2,-10
Nn1cnnc1N/N=C/c1ccccc1C(F)(F)F,-1,47*,1,7,3,0,2,-7,-6
CCOc1cccc(=O)c2c(C)n(C)c(C)c12,-3,14*,-2,4,15,8,4,-13,0
CC1CN(C(=O)c2nn(C)cc2[N+](=O)[O-])CC(C)O1 (configuration not stated),1,42*,1,1,-4,2,-1,3,1
CC(=O)OC[C@]12CC[C@H]3[C@@](C)(CC[C@H]4C(C)(C)CCC[C@]34C)[C@@H]1CC(C1=CC(=O)OC1O)O2 (some centres not stated),5,20*,-1,4,18,58*,-3,13,63*
Cc1ccc(S(=O)(=O)NCC(=O)OC(C)C(=O)c2ccccc2)cc1 (configuration not stated),-4,23*,0,-4,-3,3,0,-1,-3
CCCCCCSc1ccc([C@H]2N[C@@](C)(C(=O)OC)[C@H]3C(=O)N(CC)C(=O)[C@@H]23)cc1,3,15*,0,0,-7,10,0,-1,-3
C=CCNC(=S)N/N=C/c1ccc(-c2ccc(Br)cc2)o1,0,-1,2,-1,9,-2,/,/,/
COc1ccc(/C=C/C(=O)NCc2ccccn2)cc1,-1,-1,-1,-1,-1,3,/,/,/
COc1ccccc1Nc1nnc(SCc2cc(=O)n3cc(C)ccc3n2)s1,-3,36*,2,-1,5,1,2,-8,-3
SMILES,MBD2 inh,LEDGF integ inh,PG9 Ab binder,UHRF1 binding,rCAG RNA binder,DNMT1 block,IN multimer act,TR-FRET interf,IN-LEDGF confirm
Cc1ccc2cc(CN(CC3CCCO3)C(=O)Nc3ccccc3F)c3nnnn3c2c1 (configuration not stated),2,4,-2,-1,1,-2,/,/,/
CCCCCCCCN1C(=O)[C@@H](CC(=O)NCCCOC)C[C@@]2(C(=O)OC)C1=C[C@H](C(C)(C)C)O[C@@H]2C,-2,0,1,-3,4,/,/,/,/
C=CCn1c(N)c(C(=O)Nc2ccccc2)c2nc3ccccc3nc21,-5,21*,-1,-9,17,-17,2,-7,0
O=C1c2ccccc2C(=O)c2c(Nc3ccc(CCO)cc3)ccc(O)c21,0,15*,-13,0,16,-1,14*,-51,0
CCC(=O)N1CCCC(C)(C(=O)Nc2ccc3scnc3c2)C1 (configuration not stated),-1,5,2,-2,3,-3,/,/,/
NC(c1csc(Nc2cc(Oc3ccccc3)ncn2)n1)C1CCCCC1 (configuration not stated),-7,13*,2,-2,15,0,0,1,-7
N#Cc1nnn(-c2cc(Cl)cc(Cl)c2)c1N,1,1,3,-2,1,1,/,/,/
Cc1ccc(NC(=O)CCc2ccccc2)cc1C,-1,72*,-1,-3,1,0,0,2,-1
Cc1ccc(F)cc1C(=O)N1CCCCC1c1cc(C(=O)Nc2cccc(C#N)c2)no1 (configuration not stated),-3,0,-1,1,1,-2,/,/,/
COC(=O)CCCC1=CC2=CC(=O)C(C)(OC(=O)c3cccs3)C(=O)C2=CN1Cc1ccco1 (configuration not stated),-1,25*,0,13,21,4,2,-6,18*
Nc1cc(Cl)ccc1Oc1ccccc1,3,36*,-1,-2,-2,-1,0,0,5
